The results in this text go back to PubChem BioAssay (EPA / NIEHS).

Records with an inconclusive call do not appear. Active and inactive are the calls of the source. The calls were made as follows, unless noted: active = hit-call score of the fitted dose curve at least 0.9, where 1 is the maximum; inactive = score below 0.9.

Read-out in assay [1]: Interleukin-1 alpha (IL1a), IL1A (gene 3552)
As to the kind of experiment: BSK_LPS_IL1a: BioMAP Diversity Plus: LPS Assay for Interleukin-1 alpha (IL1a) Biomarker Activity (AID 2283080). The note with it: primary human HUVEC with PBMC; actives raise or lower the signal. The gist of the method:
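Measured: IL-1 alpha via ELISA at 24 h in LPS-activated human umbilical vein endothelium–PBMC co-culture. Baseline: DMSO, bidirectional fitting.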

Read-out in assay [2]: Monocyte Chemoattractant Protein-1 (MCP1), CCL2 (gene 6347)
The assay can be described thus: BSK_LPS_MCP1: BioMAP Diversity Plus: LPS Assay for Monocyte Chemoattractant Protein-1 (MCP1) Biomarker Activity (AID 2283081).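 As to AC50: secreted MCP-1 protein quantified by ELISA in culture supernatant.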 To be noted: primary human HUVEC with PBMC; actives raise or lower the signal. The gist of the method:
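LPS-stimulated HUVEC/PBMC co-culture; chemical, 24 h; MCP-1 by ELISA; bidirectional fit vs DMSO; cytotoxicity via SRB (0.1% stain, 10% TCA fix, 560 nm) in parallel wells.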

Assay [3] is described as follows: BSK_LPS_PGE2: BioMAP Diversity Plus: LPS Assay for Prostaglandin E2 (PGE2) Biomarker Activity (AID 2283082).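 As to AC50: secreted prostaglandin E2 measured by ELISA in LPS-stimulated co-culture.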 The note with it: primary human HUVEC with PBMC; actives raise or lower the signal. Summed up: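 ELISA read-out of PGE2 from human umbilical vein endothelial cells co-cultured with peripheral blood mononuclear cells under LPS, 24 h post-dose. Gain or loss of signal scored relative to DMSO baseline.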

Read-out in assay [4]: Macrophage colony-stimulating factor (MCSF), CSF1 (gene 1435)
As to the kind of experiment: BSK_LPS_MCSF: BioMAP Diversity Plus: LPS Assay for Macrophage colony-stimulating factor (MCSF) Biomarker Activity (AID 2283083). The note with it: primary human HUVEC with PBMC; actives raise or lower the signal. Summed up: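 Compound is added to a human vascular primary co-culture of umbilical vein endothelium and blood mononuclear cells. After 24 h, M-CSF is quantified by ELISA. Signal changes are fitted in both directions against DMSO.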

Read-out in assay [5]: Tissue Factor, F3 (gene 2152)
The assay can be described thus: BSK_LPS_TissueFactor: BioMAP Diversity Plus: LPS Assay for Tissue Factor Biomarker Activity (AID 2283084). To be noted: primary human HUVEC with PBMC; actives raise or lower the signal. Summed up:
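In this co-culture system of umbilical vein endothelium with PBMC, stimulated with LPS, cell-surface CD142 is detected by ELISA at 24 h. Endpoint values derive from bidirectional fitting, DMSO serving as baseline.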

Read-out in assay [6]: Tumor necrosis factor (Homo sapiens) (UniProt P01375)
The assay can be described thus: BSK_LPS_TNFa: BioMAP Diversity Plus: LPS Assay for Tumour Necrosis Factor alpha (TNFa) Biomarker Activity (AID 2283085).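 As to AC50: TNFa protein level quantified by ELISA in the co-culture.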 The note with it: primary human HUVEC with PBMC; actives raise or lower the signal. The gist of the method:
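HUVEC/PBMC co-culture, LPS-stimulated; 24 h post-dose; TNFa by ELISA; gain or loss of signal fitted bidirectionally vs DMSO baseline.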

Read-out in assay [7]: Vascular cell adhesion molecule 1 (VCAM1), VCAM1 (gene 7412)
As to the kind of experiment: BSK_LPS_VCAM1: BioMAP Diversity Plus: LPS Assay for Vascular cell adhesion molecule 1 (VCAM1) Biomarker Activity (AID 2283086). To be noted: primary human HUVEC with PBMC; actives raise or lower the signal. Summed up:
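ELISA read-out of VCAM-1 at 24 h post-dosing in an LPS-driven HUVEC/PBMC primary human co-culture; gain or loss of signal fitted bidirectionally against DMSO baseline. Cytotoxicity tracked in parallel cultures by SRB total-protein staining.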

Read-out in assay [8]: CD38, CD38 (gene 952)
As to the kind of experiment: BSK_SAg_CD38: BioMAP Diversity Plus: SAg Assay for CD38 Biomarker Activity (AID 2283087). To be noted: primary human HUVEC with PBMC; actives raise or lower the signal. Summed up:
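Measures CD38 on a human endothelial/PBMC co-culture driven by SEB and TSST-1, 24 h after compound exposure, using ELISA with fluorescence detection; DMSO defines baseline for bidirectional curve fitting.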

Read-out in assay [9]: CD40, CD40 (gene 958)
As to the kind of experiment: BSK_SAg_CD40: BioMAP Diversity Plus: SAg Assay for CD40 Biomarker Activity (AID 2283088). To be noted: primary human HUVEC with PBMC; actives raise or lower the signal. Summed up: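 Fluorescence ELISA read-out of CD40 from umbilical vein endothelium plus peripheral blood mononuclear cells, sampled 24 h after dosing. Values come from bidirectional curve fitting with DMSO as baseline.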

Read-out in assay [10]: CD69, CD69 (gene 969)
As to the kind of experiment: BSK_SAg_CD69: BioMAP Diversity Plus: SAg Assay for CD69 Biomarker Activity (AID 2283089).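 As to AC50: cell surface CD69 protein quantified by ELISA with fluorescence detection.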 To be noted: primary human HUVEC with PBMC; actives raise or lower the signal. Summed up: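 HUVEC co-cultured with PBMC were dosed with chemical, and CD69 was measured by ELISA with fluorescence read-out 24 h later. Bidirectional curve fitting used DMSO as negative control and activity baseline.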

Read-out in assay [11]: Monocyte Chemoattractant Protein-1 (MCP1), CCL2 (gene 6347)
As to the kind of experiment: BSK_SAg_MCP1: BioMAP Diversity Plus: SAg Assay for Monocyte Chemoattractant Protein-1 (MCP1) Biomarker Activity (AID 2283090). To be noted: primary human HUVEC with PBMC; actives raise or lower the signal. Summed up: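 Values derive from bidirectional fitting of ELISA-measured MCP1 against DMSO controls. Readings were taken 24 h after dosing human vascular endothelial cells co-cultured with peripheral blood mononuclear cells under superantigen stimulation.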

Read-out in assay [12]: E-selectin (Homo sapiens) (UniProt P16581)
The assay can be described thus: BSK_SAg_Eselectin: BioMAP Diversity Plus: SAg Assay for Eselectin Biomarker Activity (AID 2283091). The note with it: primary human HUVEC with PBMC; actives raise or lower the signal. The gist of the method:
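Primary human endothelial cells and peripheral blood mononuclear cells were co-cultured and exposed to chemical for 24 hours. E-selectin levels were then quantified by ELISA, with bidirectional curve fitting normalised to DMSO controls.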

Read-out in assay [13]: Monokine induced gamma interferon (MIG), CXCL9 (gene 4283)
As to the kind of experiment: BSK_SAg_MIG: BioMAP Diversity Plus: SAg Assay for Monokine induced gamma interferon (MIG) Biomarker Activity (AID 2283092). The note with it: primary human HUVEC with PBMC; actives raise or lower the signal. The gist of the method:
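HUVEC plus human PBMC co-culture, chemicals dosed and MIG (CXCL9) quantified by ELISA at 24 h. Bidirectional curve fitting against DMSO as negative control and baseline, so both gain and loss of signal count as activity.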

Assay [14] can be described thus: BSK_SAg_PBMCCytotoxicity: PBMC Cytotoxicity Assessment in the BioMAP Diversity Plus: SAg Assay (AID 2283093).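 Also: fitted both ways against DMSO so a hit may be loss or gain of signal.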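 As to AC50: PBMC superantigen activated with SEB plus TSST-1 one hour after compound addition.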 To be noted: primary human HUVEC with PBMC. The gist of the method: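 PBMC viability by Alamar Blue reduction, fluorescence read at 546/580 nm after 6 h dye exposure. Cells were dosed 1 h before SEB plus TSST-1 activation (20 ng/mL final each), then held 90 h; endothelial/PBMC human co-culture.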

Read-out in assay [15]: Interleukin-8 (IL8), CXCL8 (gene 3576)
As to the kind of experiment: BSK_SAg_IL8: BioMAP Diversity Plus: SAg Assay for Interleukin-8 (IL8) Biomarker Activity (AID 2283094). To be noted: primary human HUVEC with PBMC; actives raise or lower the signal. Summed up:
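HUVEC/PBMC co-culture, 24 h post-dose; IL-8 by ELISA. Gain or loss of signal fitted bidirectionally vs DMSO baseline.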

Assay [16] in a line: BSK_SAg_Proliferation: Cell Proliferation Assessment in the BioMAP Diversity Plus: SAg Assay (AID 2283095).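 Also: relative cell number as total protein by SRB absorbance in sub-confluent culture.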 The note with it: primary human HUVEC with PBMC. The gist of the method:
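HUVEC/PBMC co-culture, 96-well. TCA-fixed (10%), 0.1% SRB stain, A560 at 96 h. Protein content used as viability readout; bidirectional fitting vs DMSO control.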

Assay [17] can be described thus: BSK_SAg_SRB: Viability Assessment in the BioMAP Diversity Plus: SAg Assay (AID 2283096).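 Also: cells read one day after compound addition; hits may be either gain or loss of signal compared with DMSO.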 To be noted: primary human HUVEC with PBMC. The gist of the method: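 Compounds were added to a human vascular co-culture of umbilical vein endothelium and PBMC. After 24 h, parallel cultures were fixed with 10% TCA, stained with 0.1% sulforhodamine B and read at 560 nm. Gain or loss of signal was fitted relative to DMSO.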

Assay [18] addresses human CYP19A1, CYP19A1 (gene 1588) (UniProt P11511). As to the kind of experiment: NVS_ADME_hCYP19A1: NovaScreen (NVS) CYP450-related Enzyme Activity (ADME) Assay for human CYP19A1 (AID 2283098; active = hit-call score of the fitted dose curve at least 0.9, where 1 is the maximum;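 as to AC50: potency for inhibitors seen as loss of fluorescent enzyme signal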). Summed up: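 Fluorescence intensity read-out; activity taken as signal loss relative to acetonitrile vehicle. Extracted enzyme, specific substrate, no cells, 0.5 h exposure. Duplicate single-point screen at 10 uM, then concentration–response follow-up for actives.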

For assay [19], the target named is human CYP2A6, CYP2A6 (gene 1548) (UniProt P11509). The assay can be described thus: NVS_ADME_hCYP2A6: NovaScreen (NVS) CYP450-related Enzyme Activity (ADME) Assay for human CYP2A6 (AID 2283099; active = hit-call score of the fitted dose curve at least 0.9, where 1 is the maximum). The gist of the method:
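Recombinant human CYP2A6 from insect cells was incubated with chemical for 0.5 h and activity read by fluorescence. Single-concentration duplicates at 10 uM preceded concentration-response testing to 20 uM, with activity referenced to acetonitrile.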

The target of assay [20] is human CYP1A1, CYP1A1 (gene 1543) (UniProt P04798). The assay can be described thus: NVS_ADME_hCYP1A1: NovaScreen (NVS) CYP450-related Enzyme Activity (ADME) Assay for human CYP1A1 (AID 2283100; active = hit-call score of the fitted dose curve at least 0.9, where 1 is the maximum). Summed up:
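Compounds first went through duplicate single-concentration testing at 10 uM against purified CYP1A1. Those passing a threshold such as 30% inhibition entered singleton dose-response, highest concentration 20 uM. Signal was fluorescence measured after 1 hour.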

Sequence of human CYP19A1, CYP19A1 (gene 1588) (P11511 whole entry, looked up): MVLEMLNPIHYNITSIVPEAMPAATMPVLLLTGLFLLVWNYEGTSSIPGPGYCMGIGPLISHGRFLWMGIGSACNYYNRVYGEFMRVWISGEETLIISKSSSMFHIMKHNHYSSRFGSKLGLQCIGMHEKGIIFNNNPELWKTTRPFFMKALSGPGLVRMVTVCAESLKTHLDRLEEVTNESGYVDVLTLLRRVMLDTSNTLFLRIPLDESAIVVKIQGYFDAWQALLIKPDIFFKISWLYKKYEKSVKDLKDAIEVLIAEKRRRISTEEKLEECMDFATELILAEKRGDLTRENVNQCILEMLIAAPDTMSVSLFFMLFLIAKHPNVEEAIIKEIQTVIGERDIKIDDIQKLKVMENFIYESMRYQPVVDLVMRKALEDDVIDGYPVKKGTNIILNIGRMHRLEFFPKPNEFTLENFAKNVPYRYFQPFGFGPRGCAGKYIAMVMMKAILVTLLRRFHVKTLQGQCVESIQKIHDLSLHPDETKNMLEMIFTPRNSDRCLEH
Sequence of Tumor necrosis factor (Homo sapiens) (P01375 whole entry, looked up): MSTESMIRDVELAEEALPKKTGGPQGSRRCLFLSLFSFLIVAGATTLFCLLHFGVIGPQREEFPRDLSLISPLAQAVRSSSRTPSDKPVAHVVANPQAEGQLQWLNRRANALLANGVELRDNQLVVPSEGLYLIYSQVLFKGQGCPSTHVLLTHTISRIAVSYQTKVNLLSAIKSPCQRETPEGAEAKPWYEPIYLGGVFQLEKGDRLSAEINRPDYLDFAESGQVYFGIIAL
Sequence of E-selectin (Homo sapiens) (P16581 whole entry, looked up): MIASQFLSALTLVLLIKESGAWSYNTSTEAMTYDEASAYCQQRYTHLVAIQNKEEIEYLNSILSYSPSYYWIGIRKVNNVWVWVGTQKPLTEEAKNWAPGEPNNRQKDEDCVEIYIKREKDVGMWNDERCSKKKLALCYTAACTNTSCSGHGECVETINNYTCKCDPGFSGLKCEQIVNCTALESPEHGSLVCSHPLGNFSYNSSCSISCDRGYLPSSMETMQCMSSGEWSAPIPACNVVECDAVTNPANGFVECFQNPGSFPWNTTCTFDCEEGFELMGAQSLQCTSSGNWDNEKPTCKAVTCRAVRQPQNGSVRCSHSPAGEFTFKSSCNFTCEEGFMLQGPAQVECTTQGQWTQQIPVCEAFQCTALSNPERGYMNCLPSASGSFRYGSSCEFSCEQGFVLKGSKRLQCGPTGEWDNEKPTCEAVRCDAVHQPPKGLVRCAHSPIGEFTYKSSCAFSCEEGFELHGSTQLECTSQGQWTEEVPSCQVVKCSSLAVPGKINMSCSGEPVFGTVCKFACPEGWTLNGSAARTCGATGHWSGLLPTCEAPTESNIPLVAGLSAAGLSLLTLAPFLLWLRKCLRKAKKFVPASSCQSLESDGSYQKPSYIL
Sequence of human CYP2A6, CYP2A6 (gene 1548) (P11509 whole entry, looked up): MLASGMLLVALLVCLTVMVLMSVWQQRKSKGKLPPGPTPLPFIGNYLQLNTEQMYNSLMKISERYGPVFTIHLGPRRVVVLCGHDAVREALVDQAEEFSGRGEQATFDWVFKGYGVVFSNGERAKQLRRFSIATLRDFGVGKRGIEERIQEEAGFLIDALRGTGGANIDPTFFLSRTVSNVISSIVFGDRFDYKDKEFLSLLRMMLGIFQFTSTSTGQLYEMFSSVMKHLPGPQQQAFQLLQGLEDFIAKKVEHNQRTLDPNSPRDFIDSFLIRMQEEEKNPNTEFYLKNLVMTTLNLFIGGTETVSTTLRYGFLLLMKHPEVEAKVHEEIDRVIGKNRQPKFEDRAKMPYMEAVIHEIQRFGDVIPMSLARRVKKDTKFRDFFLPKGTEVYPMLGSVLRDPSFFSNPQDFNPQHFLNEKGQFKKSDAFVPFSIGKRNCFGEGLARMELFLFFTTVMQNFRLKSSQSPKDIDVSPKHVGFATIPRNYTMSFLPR
Sequence of human CYP1A1, CYP1A1 (gene 1543) (P04798 whole entry, looked up): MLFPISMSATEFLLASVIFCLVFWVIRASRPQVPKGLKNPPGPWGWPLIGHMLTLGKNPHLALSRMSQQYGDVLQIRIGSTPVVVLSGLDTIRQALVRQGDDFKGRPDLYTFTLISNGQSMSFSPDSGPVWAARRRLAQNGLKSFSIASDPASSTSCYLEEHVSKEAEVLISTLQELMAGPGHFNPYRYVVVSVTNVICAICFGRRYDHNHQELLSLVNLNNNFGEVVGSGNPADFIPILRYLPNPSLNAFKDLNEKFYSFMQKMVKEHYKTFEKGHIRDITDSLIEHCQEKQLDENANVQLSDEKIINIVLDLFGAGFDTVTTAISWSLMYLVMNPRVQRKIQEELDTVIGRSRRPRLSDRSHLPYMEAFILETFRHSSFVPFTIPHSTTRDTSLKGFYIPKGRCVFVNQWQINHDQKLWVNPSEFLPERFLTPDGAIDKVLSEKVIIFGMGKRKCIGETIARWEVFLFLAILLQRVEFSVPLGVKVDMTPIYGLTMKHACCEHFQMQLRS

`O=[N+]([O-])/N=C1\NCCN1Cc1ccc(Cl)nc1`: the outcome in assay [1], in assay [2], in assay [3], in assay [4], in [5] and in [6] was inactive. For the same compound, the outcome in assay [7], in assay [8], in assay [9], in assay [10], in assay [11] and in assay [12] was inactive. For the same compound, the outcome in assay [13], in assay [14], in assay [15], in assay [16], in [17] and in assay [18] was inactive.
Usually AC50 stands for the concentration at which the activity in the assay is half-maximal. For `N#Cc1c(Cl)c(Cl)c(Cl)c(C#N)c1Cl`, the AC50 was 1030 nM (active) in assay [1]; 1160 nM (active) in assay [2]; 148 nM (active) in [3]; 924 nM (active) in assay [4]; 332 nM (active) in [5]; 134 nM (active) in assay [6]. The half-maximal activity concentration (AC50) in assay [7] is 773 nM (active); in [8], 953 nM (active); in assay [9], 459 nM (active); in [10], 1350 nM (active); in assay [11], 1680 nM (active); in assay [12], 959 nM (active). The AC50 in assay [13] was 1830 nM (active); in [14], 1400 nM (active); in assay [15] it was 1740 nM (active); in assay [16] it was 197 nM (active); in assay [17], 2270 nM (active); in assay [18], 192 nM (active). Further, in assay [19], the call was inactive.
As to `COP(=S)(OC)Oc1ccc([N+](=O)[O-])cc1`, the result in [1], in assay [2], in assay [5], in assay [6], in assay [7] and in assay [13] was inactive. In assay [18], the compound was called inactive. Moreover, the half-maximal activity concentration (AC50) is 14600 nM (active) in assay [3]; 15400 nM (active) in [4]; 20000 nM (active) in [8]; 13800 nM (active) in assay [9]; 15500 nM (active) in [10]; 14500 nM (active) in assay [11]. For the same compound, the AC50 in assay [12] is 30900 nM (active); in assay [14] it was 11500 nM (active); in assay [15] it was 20000 nM (active); in [16], 21900 nM (active); in assay [17], 21700 nM (active); in assay [19], 2850 nM (active). Also, the concentration at half-maximal activity (AC50) in assay [20] was 6610 nM (active).
As to `[2H]C1([2H])[n+]2ccccc2-c2cccc[n+]2C1([2H])[2H]`, the result in assay [1], in [2], in assay [3], in assay [4], in [5] and in assay [6] was inactive. For the same compound, the outcome in [7], in assay [8], in assay [9], in assay [10], in assay [11] and in assay [12] was inactive. In addition, the result in assay [13], in assay [14], in assay [15], in assay [16] and in [17] was inactive.
Turning to `COP(=S)(OC)Oc1ccc(SC)c(C)c1`, the outcome in assay [1], in [2], in assay [5], in assay [6], in assay [7] and in [8] was inactive. Besides, the outcome in assay [9], in assay [10], in assay [11], in assay [13], in assay [14] and in assay [15] was inactive. Besides, the outcome in [16] and in assay [17] was inactive. The AC50 in assay [3] is 30100 nM (active); in assay [4] it was 15900 nM (active); in [12], 33600 nM (active).
As to `O=C(O)COc1ccc(Cl)cc1Cl`, the result in assay [1], in assay [2], in [3], in [4], in [5] and in assay [6] was inactive. For the same compound, the outcome in assay [7], in assay [8], in [9], in assay [10], in assay [11] and in assay [12] was inactive. Also, the result in [13], in [14], in assay [15], in assay [16] and in assay [17] was inactive.
